Data from PubChem BioAssay (NCI).
Compounds without any hit were thinned out: in the full panel of roughly 83,000, 20% have a hit.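 The test compound was applied at a single concentration to cells in 96-well plates for 48 hours, and percent growth was recorded.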 A number with no mark means an inactive call. Calls of active or inactive are those of the source. Rule for the calls: active = growth percent below 10; inactive = the rest.

Assays:
Test in all cases: NCI-60 one-dose screen, 48 h (100 = growth as untreated, 0 = no growth, -100 = all killed)
Details in all cases: 10 µM unless noted
NCI-H23 lung = test system: NCI-H23 lung
NCI-H226 lung = test system: NCI-H226 lung
NCI-H322M lung = test system: NCI-H322M lung
HOP-62 NSCLC = test system: HOP-62 NSCLC
NCI-H460 lung = test system: NCI-H460 lung
HOP-92 NSCLC = test system: HOP-92 NSCLC
NCI-H522 lung = test system: NCI-H522 lung
A549/ATCC NSCLC = test system: A549/ATCC NSCLC
786-0 renal = test system: 786-0 renal
COLO 205 colon = test system: COLO 205 colon

Row | SMILES | growth (NCI-H23 lung) | growth (NCI-H226 lung) | growth (NCI-H322M lung) | growth (HOP-62 NSCLC) | growth (NCI-H460 lung) | growth (HOP-92 NSCLC) | growth (NCI-H522 lung) | growth (A549/ATCC NSCLC) | growth (786-0 renal) | growth (COLO 205 colon)
1 | O=C(Nc1cccc2ccccc12)NC1CC1 | 105% | 99.9% | 111% | 89.8% | 106% | 99% | 136% | 103% | 101% | 107%
2 | Fc1cc2c(cc1Cl)N(c1ncnc3ccc(-c4ccc5n[nH]nc5c4)cc13)CC2 | 79.6% | 88.1% | 54.5% | 72.3% | 97.1% | 31.5% | 67.3% | 77.5% | 78.6% | 109%
3 | Nc1ncnc2c1C(c1ccc(Br)cc1)c1sc3c(F)cccc3c1O2 (stereo not given) | 88.5% | 81.5% | 95.9% | 90.1% | 92.1% | 91.7% | 84.2% | 99.3% | 99.9% | 106%
4 | O=C(O)c1cn(C2CC2)c2cc(N3CCN(C(=O)N(c4ccccc4)c4nc(-c5ccccc5)cs4)CC3)c(F)cc2c1=O | -3.61% (active) | 4.84% (active) | 2.44% (active) | -1.15% (active) | 2.93% (active) | -25% (active) | -25% (active) | 9.6% (active) | 4.01% (active) | -20.6% (active)
5 | C=C(C)[C@@H]1CC[C@]2(CO)CC[C@]3(C)[C@H](CC[C@@H]4[C@@]5(C)CC[C@H](NCO)C(C)(C)[C@@H]5CC[C@]43C)[C@@H]12 | -20.9% (active) | 72.5% | -83.7% (active) | -61.9% (active) | -86.1% (active) | 42.2% | -42.7% (active) | -45.7% (active) | -94% (active) | -57.1% (active)
6 | Cc1nc2sc(C(=O)Nc3cccc(Br)c3)c(N)c2cc1C(O)c1ccccc1 (stereo not given) | 25.1% | 61.7% | 61% | 47.5% | 4.9% (active) | 76.3% | 9.66% (active) | 20.4% | 36.2% | 16.6%
7 | CC1=C([Se]CC(OC(=O)CC[Se]c2ccccc2)C(=O)NC(C)(C)C)C(=O)c2ccccc2C1=O (stereo not given) | -45.6% (active) | -49.4% (active) | -51.9% (active) | -36.1% (active) | -49.2% (active) | -74.5% (active) | -38.7% (active) | -1.39% (active) | -90.2% (active) | -90.1% (active)
8 | O=C(CN1C(=O)NC2NC(=O)NC21)N/N=C/c1ccccc1[N+](=O)[O-] (stereo not given) | 106% | 87.6% | 106% | 103% | 108% | 115% | 96.5% | 110% | 101% | 120%
9 | CC/C=C\C[C@H](O)C/C=C1/C(=O)C=C[C@@H]1C/C=C\CCCC(=O)N(C)C | -27% (active) | -51.3% (active) | 18.3% | -40.2% (active) | -26.3% (active) | -4.76% (active) | -88.2% (active) | -35.6% (active) | -66.2% (active) | -58.6% (active)
10 | Fc1cccc(Oc2ccc(Nc3ncnc4ccc(OCCCN5CCOCC5)cc34)cc2Cl)c1 | 73.5% | 88.1% | 37.7% | 82.5% | 42.5% | 54.3% | 43.8% | 48.3% | 51.9% | 79.4%
11 | COc1ccc(C2=C(Br)C(=O)c3nc(C)ccc3C2=O)cc1 | 88.1% | 83% | 88.4% | 86.8% | 95.7% | 78% | 24% | 98% | 103% | 0.376% (active)
12 | O=C1c2ccc3c4c5ccc(c24)C(=O)N1CCCOCCCCOCCCNCc1ccc(cc1)CNCCCOCCCCOCCCN(C3=O)C5=O | -52.3% (active) | 72.8% | 0.552% (active) | 33.6% | 3.03% (active) | 45.8% | -39.2% (active) | -40.1% (active) | -6.67% (active) | -71% (active)
13 | CCCCNC(=O)Oc1ccc(/C(=C(/C)Cc2ccc(OC)cc2)c2ccc(OCCN3CCCC3)cc2)cc1 | 85.9% | 94.7% | 81.6% | 79.1% | 17.7% | 49% | 55.5% | 48.7% | 59.8% | -57.4% (active)
14 | CC(C)=CCC[C@](C)(O)[C@H]1CC[C@]2(C)[C@@H]1CC[C@@H]1[C@@]3(C)C/C(=C/c4ccco4)C(=O)C(C)(C)[C@@H]3CC[C@]12C | 101% | 103% | 103% | 102% | 106% | 98.2% | 102% | 107% | 99.6% | 110%
15 | COc1ccc(OC)c(Nc2nnc(-c3ccc(O)c(OC)c3)o2)c1 | 70.7% | 77.1% | 86.9% | 77.6% | 82.8% | 85.1% | 61.1% | 75.5% | 36.7% | 117%
16 | O=c1[nH]c(-c2ccccc2)nc2sc3cc(O)ccc3c12 | 84.6% | 79.6% | 81.2% | 105% | 84.1% | 94.8% | 75.5% | 81.6% | 79.3% | 110%
17 | O=C(Nc1cccc(Cl)c1)Nc1cccc(Cn2c(=O)[nH]c3ccc(Oc4ncccn4)cc3c2=O)c1 | 33.1% | 64.4% | 66.1% | 64.8% | 42.8% | 43.7% | 25.6% | 40.4% | 71.4% | 48.3%
18 | O=C1/C(=C/c2ccc([N+](=O)[O-])cc2)COc2ccc(O)cc21 | 96.6% | 100% | 91.9% | 104% | 97.9% | 110% | 62.2% | 97.1% | 81.9% | 92.9%
19 | O=C(N/N=C/c1c(Cl)cccc1Cl)c1cccnc1Nc1cccc(C(F)(F)F)c1 | 44.3% | 18.4% | 35% | 40.2% | 15% | 14.7% | 1.47% (active) | 51% | 42.6% | 15.1%
20 | CCn1c(SCC(=O)N/N=C(\C)c2ccc(Cl)cc2)nc2c1c(=O)n(C)c(=O)n2C | 102% | 99.7% | 96.9% | 91.8% | 101% | 103% | 97.7% | 104% | 101% | 107%
21 | O=C(O)c1ccc(-n2cc(/C=N/Nc3ccccc3)c(-c3ccc(F)cc3F)n2)cc1 | 71.5% | 84.2% | 62.1% | 40.2% | 55.3% | 83.5% | 26.6% | 60% | 71.5% | 108%
22 | N#Cc1ccc(O)c(C2=NCC(c3cccc(Oc4ccccc4)c3)O2)c1 (stereo not given) | 41.1% | 45.2% | 41.7% | 2.94% (active) | 4.55% (active) | 36.8% | -11.9% (active) | -0.648% (active) | 26.4% | 14.7%
23 | NC(=O)C(=O)c1ccccc1NC=O | 92.1% | 97.3% | 95.3% | 86.9% | 103% | 83.2% | 88.9% | 99.7% | 110% | 118%
24 | O=S(=O)(Nc1ccc(F)cc1F)c1ccc(-c2cnc(C3CC3)o2)cc1 | 38% | 64.3% | 47.4% | 39.7% | 16.3% | 44.4% | 13.4% | 41.5% | 44% | 16.2%
25 | O=C1c2c(c3c4ccccc4[nH]c3c3ccc4ccccc4c23)C(=O)N1CCN1CCOCC1 | 32.6% | 61.4% | 51.8% | 45.8% | 2.17% (active) | 66.1% | 29.1% | 28.8% | 52.5% | 55.5%
26 | N#CC(C#N)N=Nc1ccc(Br)cc1 | 24.6% | 79% | 100% | 80.1% | 95.8% | -34.1% (active) | 7.59% (active) | 83.5% | 35.4% | -28.7% (active)
27 | CC(=O)N1N=C(c2ccc(Nc3nc(Nc4ccccc4)nc(Nc4ccccc4)n3)cc2)CC1c1ccccc1 (stereo not given) | 94% | 86% | 84.9% | 77.6% | 86.7% | 61.5% | 89.3% | 79.3% | 86.8% | 68.5%
